Paper PMC5540273 (PLoS ONE, 2017)

Columns and labels:
Conditions in all cases: concentration: 1 μM, replicates: in singlicate; n = 1
ULK3 = test system: ULK3
VEGFR2 = test system: T1, VEGFR2
T1 construct: gene KDR

VPS34 = test system: T2, VPS34
T2 construct: gene PIK3C3

VRK2 = test system: VRK2
WEE1 = test system: WEE1
WEE2 = test system: WEE2
WNK1 = test system: WNK1
WNK2 = test system: WNK2
WNK3 = test system: WNK3
WNK4 = test system: WNK4
YANK1 = test system: T3, YANK1
T3 construct: gene STK32A

YANK2 = test system: T4, YANK2
T4 construct: gene STK32B

YANK3 = test system: T5, YANK3
T5 construct: gene STK32C

YES = test system: T6, YES
T6 construct: gene YES1

YSK1 = test system: T7, YSK1
T7 construct: gene STK25

YSK4 = test system: T8, YSK4
T8 construct: gene MAP3K19

ZAK = test system: ZAK
ZAP70 = test system: ZAP70
p38-alpha = test system: T9, p38-alpha
T9 construct: gene MAPK14

p38-beta = test system: T10, p38-beta
T10 construct: gene MAPK11
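Also: KINOMEscan kinase panel screen.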

Compound	%Inh (ULK3)	%Inh (VEGFR2)	%Inh (VPS34)	%Inh (VRK2)	%Inh (WEE1)	%Inh (WEE2)	%Inh (WNK1)	%Inh (WNK2)	%Inh (WNK3)	%Inh (WNK4)	%Inh (YANK1)	%Inh (YANK2)	%Inh (YANK3)	%Inh (YES)	%Inh (YSK1)	%Inh (YSK4)	%Inh (ZAK)	%Inh (ZAP70)	%Inh (p38-alpha)	%Inh (p38-beta)
COc1cc2nccc(Nc3cccc(Oc4ccccc4)c3)c2cc1OC.Cl [GW284543]	8%	12%	35%	0%	8%	14%	0%	11%	10%	0%	5%	0%	1%	19%	0%	0%	17%	0%	0%	0%
CCCNC(=O)Nc1ccc(Oc2ncnc3ccn(C)c23)cc1	30%	13%	34%	0%	0%	13%	0%	3%	0%	0%	0%	8%	13%	0%	3%	33%	1%	0%	2%	15%
COc1cc(Nc2ccnc3ccc(C(F)(F)F)cc23)cc(OC)c1OC [GW577382]	14%	0%	0%	27%	11%	14%	8%	13%	27%	0%	4%	16%	44%	13%	1%	0%	12%	0%	30%	25%
COc1cc2ncn(-c3cc(OCCCc4ccccc4)c(C(N)=O)s3)c2cc1OC [GSK205189]	3%	0%	0%	0%	12%	4%	0%	8%	0%	0%	0%	0%	19%	0%	0%	0%	0%	0%	0%	0%
COc1ccc(CNC(=O)NC2CCN(c3ccnc(Nc4ccc(F)cc4)n3)C2)cc1 (stereo not drawn) [GSK1379706]	0%	9%	33%	33%	10%	9%	0%	30%	49%	50%	12%	0%	0%	0%	25%	0%	0%	20%	44%	0%
Cn1c(=O)c(F)c(Nc2ccc(I)cc2F)c2c(=O)n(OC[C@H](O)CO)cnc21	13%	0%	0%	0%	29%	4%	0%	0%	0%	11%	0%	10%	0%	0%	0%	0%	19%	0%	13%	11%
Cl.NS(=O)(=O)c1cccc(Nc2cc(-c3ccc(F)cc3)n[nH]2)c1 [GW824645]	12%	35%	29%	18%	0%	0%	35%	0%	25%	13%	0%	0%	0%	0%	8%	0%	0%	0%	0%	0%
FC(F)(F)c1ccc(-c2ncn(CCCN3CCOCC3)c2-c2ccncc2)cc1 [SB-217780]	4%	14%	13%	42%	48%	34%	20%	0%	15%	0%	17%	1%	7%	3%	0%	10%	17%	12%	25%	5%
Fc1cccc(CSc2nnc(-c3ccc4c(c3)CCO4)o2)c1	11%	0%	13%	5%	0%	16%	0%	14%	0%	0%	16%	12%	0%	8%	0%	20%	0%	0%	0%	16%
